# The full list was thinned out, with hits kept by preference.
# Dicer inh – human Dicer pre-microRNA cleavage inhibition; z-score at 25 µM; cat-ELCCA pre-miR-21 Dicer processing, chemiluminescence; active compounds read high; Q9UPY3; 47,000 tested, 6% active; AID 1347074; in the data active = z-score above about 3, passing the limit was not always enough;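 also: plate controls were vehicle for no effect and no enzyme for full effect; higher signal means more uncleaved substrate so more Dicer inhibition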
# The depositor's hits bear a star.
SMILES,Dicer inh
COc1ccc(-c2cnc3c(-c4ccc(OC)c(OC)c4)cnn3c2N)cc1OC,3
O=C1c2oc3ccccc3c(=O)c2C(c2ccc(O)cc2)N1c1ccccn1 (stereo not given),5.1*
COC(=O)c1scc(S(=O)(=O)Cc2cccs2)c1N/N=C(\C#N)S(=O)(=O)c1cccs1,6
COc1ccc(C(=O)Nc2ccc(Oc3cccc(C(F)(F)F)c3)nc2)cc1OC,-0.45
O=C(c1nn2c(c1Cl)NC(c1ccc(Cl)cc1)CC2C(F)(F)F)N1CCSCC1 (stereo not given),0.58
CC1=C(C(=O)OCC2CCCO2)C(c2cccc(Cl)c2)C2=C(CC(C)(C)CC2=O)N1 (stereo not given),0.84
CCCOc1ccc(C2c3c(oc4ccccc4c3=O)C(=O)N2Cc2ccc3c(c2)OCO3)cc1 (stereo not given),0.26
CC(=O)Nc1c(C)sc(C)c1C(=O)O,0.31
COc1c(Cl)cc(Cl)c(OC)c1C(=O)NC(=O)Nc1c(Cl)cc(Cl)cc1Cl,3.2*
CC1(O)CC(c2ccccc2)SC(c2ccccc2)C1 (stereo not given),0.18
O=C(CCc1ccc(O)cc1)c1c(O)cc(O)cc1O,3.6*
COc1ccc(O)c(C2=NN3C(C2)c2ccccc2OC3c2ccccc2F)c1 (stereo not given),6.9*
CCOC(=O)c1sc2ncn(CC(=O)OCC(C)C)c(=O)c2c1C,0.27
O=C(NCCN=C1NS(=O)(=O)c2ccccc21)c1cccc2ccccc12,0.23
COc1ccc(Br)c(OC)c1C(=O)NC(=O)Nc1c(F)cccc1F,-0.93
C#CCSc1n[nH]c(-c2ccc(C(C)(C)C)cc2)n1,1.1
Cc1cc(S(=O)(=O)n2ccc(-c3cc(Cl)sc3Cl)n2)cc(C)c1F,1.2
Cc1ccc(S(=O)(=O)N2CCC(CC3CCN(S(=O)(=O)c4ccc(C)cc4)CC3)CC2)cc1,1.5
CC(=O)c1ccc(N=Nc2c(O)c(C(=O)Nc3ccccc3)cc3ccccc23)cc1,-0.37
Cc1ccc(C)c(S(=O)(=O)N(C(=O)c2cccnc2)c2ccc3oc(=O)sc3c2)c1,13
CCCOc1nnc(-c2ccc(C)c(S(=O)(=O)N(C)C)c2)c2ccccc12,-1.5
Cc1cc(Br)c(NC(=S)NNc2ccccc2)c(Br)c1,3.9
CCCc1cc(OC(=O)c2cccnc2Oc2ccccc2)n(C)n1,-3.5
Cc1cc(Br)ccc1NC(=O)C1Sc2nnc(C)n2NC1c1ccc(F)cc1 (stereo not given),0.43
N#Cc1cn(-c2ccccc2)c(=O)[nH]c1=O,-0.85
SMILES,Dicer inh
O=c1[nH]c2ccc(Nc3nc4ccccc4nc3NS(=O)(=O)c3ccc(Cl)cc3)cc2[nH]1,2.4
O=C1CC(c2ccc(Cl)cc2)CC2=C1C(c1cccnc1)n1c(nc3ccccc31)N2 (stereo not given),-0.56
Cc1c(S(=O)(=O)c2ccc(Cl)cc2)csc1S(=O)(=O)N1CCCC1,3*
CS/C(=N\S(=O)(=O)c1ccccc1)NNC(=O)c1c(-c2c(Cl)cccc2Cl)noc1C,-0.54
C=C(C)CSc1nc2sc3c(c2c(=O)[nH]1)CCCC3,0.28
CCOc1cc(C2C(C(=O)OC3CCCCC3)=C(C)NC3=C2C(=O)CC(C)(C)C3)ccc1O (stereo not given),-0.22
O=C(NCc1ccc(F)cc1)c1nc2c(nnn2CC2CCCO2)c(=O)[nH]1 (stereo not given),3.1*
CSc1cc(-c2ccco2)[nH]c(=O)c1C#N,2
CCCCOc1ccc(N2C(=O)C3CC(C)=C(C)CC3C2=O)cc1 (stereo not given),0.63
CCCCSC1=C(C#N)C(=O)NC(c2ccc(OC)cc2)S1 (stereo not given),-2
Cc1ccc(S(=O)(=O)n2c(=O)oc3cc(Cl)ccc32)cc1,16*
CC(C)n1cc(-c2nc(C(=O)NNS(=O)(=O)c3ccc(Cl)s3)cs2)c(=O)n(Cc2ccccc2)c1=O,-0.19
N#CCC(=O)NNC(=S)NCC1CCCO1 (stereo not given),-0.55
Clc1ccccc1-c1ccc(-c2nn3c(-c4ccco4)nnc3s2)o1,0.62
O=C(Nc1cccc(C(F)(F)F)c1)c1c(F)cccc1F,-0.79
CCc1ccccc1N1CC(O)=C(c2nc3ccccc3c(=O)[nH]2)C1=N,4.9*
CC1(C)CCc2cc(CN3CCN(Cc4ccccc4)CC3)ccc2O1,2.1
CCOC(=O)c1ccc(Oc2nc(N(C)C)nc(N(C)C)n2)cc1,1.7
COC(=O)c1sc2ccccc2c1Cl,-0.81
N#Cc1c(F)cccc1Sc1ccc(Cl)cc1,0.11
COC(=O)C1=C(C)N(Cc2cccnc2)C(=O)C1,-0.1
C/C(=N\Nc1nc(C(C)(C)C)cs1)c1ccc(Cl)c(Cl)c1,-1
Clc1ccc(CN2CCN(Cc3ccco3)CC2)cc1,0.11
COC(=O)c1[nH]c2ccc([N+](=O)[O-])cc2c1-c1ccccc1,0.35
Cn1ccnc1SCC(=O)Nc1nc2c(s1)C(=O)CC(C)(C)C2,1.5
SMILES,Dicer inh
COCCCN1C(=O)c2ccc3c(=O)n4c5ccc(Cl)cc5nc4c4ccc(c2c34)C1=O,-0.52
CCSc1ccsc1C1C(C#N)=C(N)N(c2cccnc2)C2=C1C(=O)CC(c1ccccc1)C2 (stereo not given),0.14
CN=C1NC(=O)CC(C(=O)Nc2ccc(F)cc2)S1 (stereo not given),2.4
CCOC(=O)CN(C(=O)COc1nc(-c2ccccc2)cc(C)c1C#N)c1cccc(OC)c1,0.12
CCCOC(=O)C1=C(C)NC2=C(C(=O)CC(c3ccc(Cl)cc3)C2)C1c1ccc(O)cc1 (stereo not given),4.7*
Cn1c(=O)c2c(nc(Oc3ccc(F)cc3Cl)n2C)n(C)c1=O,2.9
CCOc1cc(C2C(C(=O)OCCOC)=C(C)NC3=C2C(=O)CC(c2cccs2)C3)ccc1O (stereo not given),3.3*
COC(=O)c1sccc1NC(=O)CC1C(=O)NCCN1C(=O)NS(=O)(=O)c1ccc(C)cc1 (stereo not given),0.94
Clc1cc(NCc2ccc3c(c2)OCO3)ccc1N1CCOCC1,6.9*
c1ccc(Sc2ncnc3sc4c(c23)CCCC4)cc1,-1.3
CC(C)(C)c1ccc(C(=O)N/N=C(/C(=O)O)c2ccccc2)cc1,0.11
NNC(=O)CNC(=O)c1c(F)cccc1F,-2
Cc1cc(C)c2nc(-c3ccc(C(F)(F)F)cc3)oc(=O)c2c1,-1.3
O=C(O)CCSc1n[nH]c2nc3ccccc3n12,-1.2
COC(=O)C1Cc2c([nH]c3ccccc23)C(c2ccccc2)N1 (stereo not given),0.69
CN(C)c1nc(C(=O)O)nc(N2CCOCC2)n1,3.4*
CCOc1cc(C2C(C#N)=C(N)Oc3c2ccc2ccccc32)ccc1O (stereo not given),7.2*
CCN(CC)c1ccc2c(c1)OC(N)=C(C#N)C2c1ccc(Cl)cc1 (stereo not given),-0.3
CCOC(=O)N1CCN(C(=O)CSc2ncccn2)CC1,0.08
O=S(=O)(c1ccc(Oc2ccccc2)nc1)N1CCCC1c1ccc(F)cc1 (stereo not given),-0.38
N[C@@H](Cc1ccccc1)c1nnc(SCc2ccccc2)o1,-0.29
Fc1ccc(CN2CCCN(Cc3ccc(F)cc3)C2c2ccc3c(c2)CCO3)cc1,-0.74
O=C1Nc2ccc(S(=O)(=O)Nc3ccccc3O)c3cccc1c23,8*
CCOC(=O)N/N=C(\C)c1ccc(C(F)(F)F)cc1,1.7
COc1ccccc1C1C(C(=O)OC(C)C)=C(C)Nc2nnnn21 (stereo not given),3.2*
CCCSc1nnc2c(n1)OC(c1ccc(C(=O)O)cc1)Nc1ccccc1-2 (stereo not given),0.57
COc1cc(/C=N/NC(=S)Nc2ccccc2OC)ccc1O,5.1*
Fc1ccc(-c2cc(-c3nc4c5ccccc5ncn4n3)[nH]n2)cc1,1.2
OC[C@H]1O[C@@H](Sc2ccccc2)[C@H](O)[C@@H](O)[C@H]1O,-1.4

# Assay outcomes (PubChem)
